Laboratory results as given in PubChem BioAssay (NCI).
Compounds without any hit were thinned out: in the full panel of roughly 79,000, 15% have a hit. A number with no mark means an inactive call. Active and inactive are the calls of the source. Cut-off read from the data, not from the text of the source: active = growth inhibition above about 70%; inactive = the rest.

Columns and labels:
[1] = NCI Yeast Anticancer Drug Screen. Data for the rad50 strain (AID 155);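 note: 0% = growth of vehicle-only cultures of the same strain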; details: S. cerevisiae rad50 strain growth inhibition; at 50.0 µM; active compounds read high
Summary of the method: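 Relative growth inhibition (compound vs vehicle) was measured in yeast with a defined repair-gene alteration.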

[2] = NCI Yeast Anticancer Drug Screen. Data for the mec2-1 strain (AID 157); details: S. cerevisiae mec2-1 strain, at 50.0 µM, active compounds read high
Summary of the method: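 Test agents were screened against the mec2-1 yeast strain, with defined DNA repair or cell cycle alteration. Growth was scored as inhibition against vehicle-only controls.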

[3] = NCI Yeast Anticancer Drug Screen. Data for the sgs1 mgt1 strain (AID 161);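 note: 0% = growth of cultures given vehicle only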; details: S. cerevisiae sgs1 mgt1 strain, at 50.0 µM, active compounds read high
Summary of the method: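 Test agents were incubated with a DNA-repair-mutant yeast strain. Growth was then read and compared against vehicle-treated controls.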

[4] = NCI Yeast Anticancer Drug Screen. Data for the cln2 rad14 strain (AID 165);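 note: 0% = growth equal to vehicle treated cultures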; details: S. cerevisiae cln2 rad14 strain, at 50.0 µM, active compounds read high
Summary of the method: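 Growth of compound-exposed yeast (cln2 rad14 genotype) measured and expressed as inhibition relative to vehicle.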

[5] = NCI Yeast Anticancer Drug Screen. Data for the bub3 strain (AID 167); details: S. cerevisiae bub3 mutant strain, at 50.0 µM, active compounds read high
Summary of the method: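 Screening used yeast with an engineered genetic alteration affecting cell cycle control. Compound-exposed cultures were compared with vehicle cultures, and reduced growth was taken as inhibition.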

[6] = NCI Yeast Anticancer Drug Screen. Data for the mlh1 rad18 strain (AID 175); details: S. cerevisiae mlh1 rad18 strain growth inhibition; at 50.0 µM; active compounds read high
Summary of the method: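 In this whole-cell yeast screen, a strain with altered DNA damage repair is challenged with compound, and its growth is measured against matched vehicle-treated controls.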

Row | Structure (SMILES) | growth inhibition [1] | growth inhibition [2] | growth inhibition [3] | growth inhibition [4] | growth inhibition [5] | growth inhibition [6]
1 | Cc1ccc(C(=O)/C=C\C=C\c2ccccc2)cc1 | 16.6% | 27.7% | 41.6% | -3.7% | 50.6% | 19.8%
2 | CS(=O)(=O)CCC(Nc1ccc([N+](=O)[O-])cc1[N+](=O)[O-])C(=O)O (stereo unspecified) | 4.7% | 6.1% | 22.1% | 4.25% | 5.6% | -11.7%
3 | O=C1OCC2=C1C(c1ccc3c(c1)OCO3)c1cc3c(cc1O2)OCO3 (stereo unspecified) | -6.8% | -10.9% | -39.2% | 5.4% | -8.6% | -16.6%
4 | O=C1C=CC(=O)C1N=Nc1ccccc1 | 43.9% | 19.1% | 16.9% | 18.3% | -3.15% | 28.3%
5 | O=C1N=NC(=O)N1c1ccccc1 | -6.75% | 4.3% | 1% | -22.2% | -0.05% | 2.35%
6 | Cc1ccc(CSC(=S)NNc2ccccc2)cc1C | -28.6% | -44.3% | -2.15% | -13.6% | -32.6% | -35.8%
7 | Clc1ncc(-c2ccccc2)nc1Cl | 49.5% | 11.4% | 0.6% | 1.25% | 1.75% | 14.9%
8 | O=P1(O)Oc2ccc3ccccc3c2-c2c(ccc3ccccc23)O1 | -0.4% | 30.3% | -6.1% | -16.9% | 19.4% | 15.7%
9 | CN(C)CCCNc1ncnc2nc[nH]c12 | -25.8% | -43.7% | -31.8% | -19.8% | -28.4% | -0.15%
10 | CC(C)CCCCC(C)(C)OC(=O)NC(N)=O | 7.25% | 2% | 12.2% | 17.1% | -17.6% | 9.85%
11 | OCC(O)C(O)C(CN=Cc1ccccc1O)N=Cc1ccccc1O (stereo unspecified) | 5.05% | 1% | 3% | -26.1% | 12.9% | -2.45%
12 | CC(C)=CCC/C(C)=C\CC/C(C)=C/CO | -52.5% | -77.8% | -39.6% | -26.1% | -46.7% | -41.5%
13 | COc1ccc(CC(=O)NC(N)=O)cc1 | -6.35% | 2.7% | -12.3% | -9.4% | -6.1% | 5.15%
14 | C[N+](C)(C)CCOC(=O)/C=C/c1cnc[nH]1 | 9.7% | 10.9% | 37.7% | 23.6% | 6.4% | 16.1%
15 | CCOc1ccc(NC(=O)CC2SC(=Nc3ccc(C)cc3C)NC2=O)cc1 (stereo unspecified) | 12.6% | 24.5% | 33.3% | 44.3% | 39.4% | 28.8%
16 | CCC(=O)C(CC)Cc1ccc(OC)c(OC)c1 (stereo unspecified) | 1.4% | -15.9% | -11.8% | -5.55% | 6.55% | 2.25%
17 | CN(C)S(=O)(=O)C=C(c1ccccc1)c1ccccc1 | 1.25% | 4.1% | 17.4% | -5.1% | 15.3% | -0.2%
18 | Nc1nc(-c2ccccc2)nc2nc3[nH]c(=O)[nH]c(=O)c3nc12 | -12.3% | 5.25% | 22.8% | 0.95% | 19.1% | 2.95%
19 | Cc1cc(/C=N/N2CCN(/N=C/c3cc(C)n(-c4ccccc4)c3C)CC2)c(C)n1-c1ccccc1 | 2.5% | -9.15% | -2.7% | -27.9% | -2.95% | -13.6%
20 | CN=NNc1ccc(C#N)cc1 | 7.3% | 1.4% | -1.85% | -14.1% | -6.65% | 5.5%
21 | CCCCCCCCCC(=O)Oc1cccc2onc(C)c12 | -21.2% | -43.5% | -20.2% | -7.8% | -13.5% | -10.8%

Row | Structure (SMILES) | growth inhibition [1] | growth inhibition [2] | growth inhibition [3] | growth inhibition [4] | growth inhibition [5] | growth inhibition [6]
22 | Cc1ccc(Cc2n[nH]c(=O)n2/N=C\CC/C=N\n2c(Cc3ccc(C)cc3)n[nH]c2=O)cc1 | -13.9% | -23.6% | -18.1% | -0.9% | -28.9% | -4.05%
23 | CCOC(=O)N1CCN(C(=S)N/N=C(\C)c2cnccn2)CC1 | 99.3% (active) | 99.5% (active) | 99.5% (active) | 99.5% (active) | 99.5% (active) | 99.3% (active)
24 | O=C1NC(=S)S/C1=C\c1ccncc1 | 12.4% | -7.4% | -10.4% | 0.9% | 0.05% | -19.1%
25 | CCOC(=O)CNCc1cccc(C)c1 | -1.45% | -10.2% | -19.1% | -82.8% | 0.6% | 1.95%
26 | c1ccc2c(c1)CCc1c-2n[nH]c1-c1[nH]nc2c1CCc1ccccc1-2 | -12.1% | -10% | -1.3% | -21.9% | -26.2% | -5%
27 | Cc1cccc(NC(=O)Oc2ccc(Nc3ccccc3)cc2)c1 | 6.6% | 38.5% | 40.2% | 12.3% | 62% | 50.4%
28 | CN(C)C(=O)Nc1cccc(OC(=O)NC2CCCCCCC2)c1 | 2.65% | 28.3% | 29.2% | 3.95% | 34.4% | 19.6%
29 | O=C(CO)CC(=O)C(=O)Nc1ccccc1 | -10.8% | -22.9% | 1.5% | 10.6% | -4.15% | -9.9%
30 | CC(N)C(=O)NC(C(=O)NC1C(O)OC(CO)C(O)C1O)C(C)C (stereo unspecified) | 6.1% | -17.2% | -17.4% | 7.95% | 7.1% | -5.75%
31 | O=C(O)c1ccccc1Oc1ccc([N+](=O)[O-])cc1[N+](=O)[O-] | 4.3% | 16.8% | 32% | -82% | 26.8% | 20.1%
32 | N#C/C(=C\c1c2ccccc2c(Cl)c2ccccc12)C(N)=S | 34.2% | 24.9% | 45.1% | 7.55% | 15.4% | 24.4%
33 | O=C1/C(=C/c2ccccc2)CN(C(=O)OCC(Cl)(Cl)Cl)C/C1=C\c1ccccc1 | 2.6% | 7.3% | -31.4% | 4.9% | -11% | -57.7%
34 | CC(C)OC(=O)Oc1ccccc1Cl | -18.5% | -21.1% | -13.6% | -6.9% | -3.35% | -22.4%
35 | OC1CCCNC1 (stereo unspecified) | 16.9% | -4.5% | 21.1% | 18.1% | 14.5% | 30.2%
36 | COc1cccc(C(=O)O)c1Cc1cccc2ccccc12 | 1.25% | -6.7% | 10.3% | 27.2% | -0.4% | 25.1%
37 | Cc1ccc(S(=O)(=O)OCC2OCOC2C2OCOC2CI)cc1 (stereo unspecified) | 12.2% | 3% | 2.6% | -9.9% | 10.1% | 13.2%
38 | C=CCc1nc2c([nH]1)c(=O)n(C)c(=O)n2C | 33.5% | -2.2% | 37.6% | 11.7% | -6.8% | 18.6%
39 | Cc1ccc2c(c1)-c1cc(C)ccc1C2 | 29.1% | 19.9% | 16.4% | 15% | 29.4% | -1.35%
40 | Oc1ccc2ccccc2c1Br | 45.9% | 55.5% | 40.2% | 26.1% | 44.2% | 35.6%
41 | O=C(Nc1ccccc1)c1ccccc1C(O)(c1ccccc1)c1ccc(Cl)cc1 (stereo unspecified) | 84.7% (active) | 14% | 77% (active) | 11.1% | 52% | 56.3%
